Measurements: the supplement of paper PMC10127200
Where a name gives a salt, the structure may show the parent alone.

How the values were obtained:
Assay in all cases: Euclidean distance of Cell Painting phenotypic profile (signed KS, 77 features) to DMSO centroid (dimensionless distance); 5 or 10 uM (library dependent); higher = stronger phenotypic change vs DMSO (phenoactivity)
Settings in all cases: 48 h
786-O = test system: 786-O
How it was run: (§1)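 Harmony extracted 77 features from 20X confocal images (9 fields/well) of stained cells, scoring each as a signed Kolmogorov-Smirnov statistic against same-plate vehicle wells. The cells, five cancer lines and a healthy fibroblast line, had received library compounds for 48 h at 10 or 5 uM depending on library, with 0.1% DMSO final. Phenoactivity is the Euclidean distance from each plate-position-corrected, correlation-weighted, top-dose replicate-averaged profile to the median vehicle profile.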

A549 = test system: A549
How it was run: as §1

DU145 = test system: DU145
How it was run: as §1

FB = test system: FB
How it was run: as §1

HEPG2 = test system: HEPG2
How it was run: as §1

OVCAR4 = test system: OVCAR4
How it was run: as §1

Row | Compound | Euclidean distance (786-O) | Euclidean distance (A549) | Euclidean distance (DU145) | Euclidean distance (FB) | Euclidean distance (HEPG2) | Euclidean distance (OVCAR4)
1 | OCc1ccccc1 [Benzyl alcohol] | 1.29 | 0.876 | 0.897 | 1.21 | 1.52 | 1.19
2 | CC(C)[C@H]1CC[C@H](C(=O)N[C@H](Cc2ccccc2)C(=O)O)CC1 [Nateglinide] | 2.04 | 1.19 | 1.17 | 0.97 | 0.589 | 1.71
3 | Cc1cn(-c2cc(NC(=O)c3ccc(C)c(Nc4nccc(-c5cnccn5)n4)c3)cc(C(F)(F)F)c2)cn1 [Radotinib] | 1.61 | 1.33 | 1.78 | 1.12 | 0.843 | 1.17
4 | Cc1cc(C)c(Nc2ccnc(Nc3ccc(C#N)cc3)n2)c(C)c1 [Dapivirine (TMC120)] | 2.34 | 2.56 | 1.87 | 1.33 | 3.09 | 2.01
5 | C[S+]([O-])c1ccc(-c2nc(-c3ccc(F)cc3)c(-c3ccncc3)[nH]2)cc1 (centres undefined) | 1.84 | 0.978 | 1.1 | 1.03 | 2.4 | 1.33
6 | O=C(Nc1cc(C(F)(F)F)cc(C(F)(F)F)c1)c1cc(Cl)ccc1O | 0.884 | 0.772 | 1.02 | 1.14 | 0.971 | 1.48
7 | COc1cc(-c2cc(-c3cccc(O)c3)cnc2N)cc(OC)c1OC | 2.06 | 2.24 | 1.46 | 2.23 | 1.93 | 1.77
8 | OB1OCc2cc(F)ccc21 [Tavaborole (AN-2690)] | 0.735 | 0.76 | 0.961 | 1.16 | 0.354 | 0.974
9 | Cc1cc(Nc2ncnc3ccc(-c4ccc(CNCCS(C)(=O)=O)o4)cc23)ccc1Oc1ccn2ncnc2c1 [HER2-Inhibitor-1] | 1.06 | 0.771 | 1.08 | 1.37 | 1.3 | 1.22
10 | CC(C)(C)C(=O)OCOP(=O)(COCCn1cnc2c(N)ncnc21)OCOC(=O)C(C)(C)C [Adefovir Dipivoxil] | 2.81 | 2.71 | 2.07 | 2.73 | 3.97 | 3.18
11 | CC(C)(O)c1ccccc1CC[C@@H](SCC1(CC(=O)O)CC1)c1cccc(/C=C/c2ccc3ccc(Cl)cc3n2)c1 [Montelukast Sodium] | 0.941 | 0.527 | 0.759 | 0.512 | 0.526 | 0.733
12 | C[C@H]1[C@H](NC(=O)/C(=N\OC(C)(C)C(=O)O)c2csc(N)n2)C(=O)N1S(=O)(=O)O [Aztreonam] | 1.13 | 0.951 | 1.05 | 1.15 | 0.888 | 1.53
13 | COc1cc(O)c(C(=O)Nc2nc(C(=O)NCCN(C(C)C)C(C)C)cs2)cc1OC [Acotiamide] | 1.22 | 0.413 | 0.881 | 0.785 | 0.356 | 0.831
14 | O=C(OCCOCCO)c1ccccc1Nc1cccc(C(F)(F)F)c1 [Etofenamate] | 0.974 | 0.683 | 1.59 | 1.79 | 0.744 | 0.722
15 | CCCc1cc(=O)[nH]c(=S)[nH]1 [Propylthiouracil] | 0.782 | 1.25 | 2.02 | 1.4 | 0.77 | 1.77
16 | CN1C(=O)CC(c2ccccc2)C1=O (centres undefined) [Phensuximide] | 0.788 | 1.12 | 1.01 | 0.827 | 0.849 | 0.954
17 | CCn1c(=O)c(-c2cc(NC(=O)Nc3ccccc3)c(F)cc2Br)cc2cnc(NC)cc21 [Ripretinib (DCC-2618)] | 2.86 | 3.27 | 2.91 | 3.89 | 2.27 | 3.18
18 | COc1ccc(-c2nc3cc(C4=NNC(=O)CC4C)ccc3[nH]2)cc1 (centres undefined) [Pimobendan] | 1.43 | 1.4 | 1.01 | 1.27 | 1.2 | 1.02
19 | Oc1cc(O)cc(/C=C/c2ccc(O)c(O)c2)c1 [Piceatannol] | 0.759 | 1.05 | 0.992 | 1.3 | 2.04 | 0.83
20 | O=C(Nc1cccc(C(F)(F)F)c1)Nc1cc(S(=O)(=O)NC2CC2)ccc1-c1ccsc1 | 0.684 | 1.29 | 1.11 | 1.51 | 2.45 | 1.01
21 | CCN(CC)CCCC(C)Nc1c2ccc(Cl)cc2nc2ccc(OC)cc12 (centres undefined) [Quinacrine 2HCl] | 3.59 | 4.6 | 2.81 | 5.56 | 4.32 | 3.92
22 | CC(C)OC(=O)C1=CN(C(=O)c2ccc(F)c(F)c2)CC(C)(C)c2c1[nH]c1ccccc21 | 0.816 | 0.896 | 0.818 | 0.982 | 1.22 | 1.07
23 | O=C(/C=C/c1ccc(CN(CCO)CCc2c[nH]c3ccccc23)cc1)NO [LAQ824 (Dacinostat)] | 2.61 | 4.89 | 4.56 | 3.59 | 4.12 | 3.09
24 | COc1cc(/C=C/C(=O)O)ccc1O [Sodium ferulate] | 1.56 | 1.15 | 1.14 | 1.08 | 1.11 | 1.46
25 | O=C(N/N=C/c1ccc(O)c(O)c1)c1cc2ccccc2cc1O [Dynasore] | 0.917 | 1.21 | 0.791 | 0.928 | 1.13 | 0.791

Row | Compound | Euclidean distance (786-O) | Euclidean distance (A549) | Euclidean distance (DU145) | Euclidean distance (FB) | Euclidean distance (HEPG2) | Euclidean distance (OVCAR4)
26 | CN(C)[C@@H]1C(O)=C(C(N)=O)C(=O)[C@@]2(O)C(O)=C3C(=O)c4c(O)cccc4[C@@](C)(O)[C@H]3[C@H](O)[C@@H]12 [Oxytetracycline Dihydrate] | 1.33 | 0.832 | 1.09 | 1.19 | 1.9 | 1.3
27 | CC1=C(CC(=O)O)c2cc(F)ccc2/C1=C\c1ccc([S+](C)[O-])cc1 (centres undefined) [Sulindac] | 0.824 | 0.664 | 0.975 | 0.812 | 1.5 | 1.26
28 | NC(=O)N1c2ccccc2CC(=O)c2ccccc21 [Oxcarbazepine] | 2.18 | 1.39 | 1.26 | 1.19 | 1.13 | 1.57
29 | Clc1ccc2c(c1)CCc1cccnc1C2=C1CCNCC1 [Desloratadine] | 1.38 | 0.811 | 1.51 | 1.83 | 2.17 | 1.88
30 | COc1c(C)c2c(c(O)c1C/C=C(\C)CCC(=O)OCCN1CCOCC1)C(=O)OC2 [Mycophenolate Mofetil] | 2.59 | 3.61 | 2.11 | 3.32 | 2.76 | 3.19
31 | O=C(c1ccc(F)cc1)N1CCC[C@H](c2nc(-c3ccc(F)cc3)no2)C1 | 1.35 | 0.726 | 0.856 | 1.17 | 0.656 | 0.832
32 | CN1C(C(=O)Nc2ccccn2)=C(O)c2sc(Cl)cc2S1(=O)=O [Lornoxicam] | 0.853 | 0.623 | 0.95 | 0.965 | 1 | 0.799
33 | Cc1cc(C)cc(NC(=O)Cc2ccc(OC(C)(C)C(=O)O)cc2)c1 [Efaproxiral Sodium] | 1.04 | 0.727 | 0.774 | 0.966 | 0.587 | 0.981
34 | CCOC(=O)CCNc1cc(N2CCc3ccccc3CC2)nc(-c2ccccn2)n1 | 2 | 2.58 | 2.35 | 2.56 | 2.41 | 1.95
35 | Oc1ccc([C@H]2COc3cc(O)ccc3C2)cc1 (racemic) | 1.39 | 0.796 | 1.27 | 0.952 | 0.464 | 0.928
36 | N#C/C(=C\c1ccc(O)c(O)c1)C(=O)NCc1ccccc1 [AG-490 (Tyrphostin B42)] | 1.55 | 1.52 | 1.17 | 1.34 | 0.804 | 0.729
37 | NCCc1c[nH]cn1 [Histamine] | 1.05 | 1.15 | 1.33 | 1.24 | 1.08 | 1.27
38 | CCOc1nc2cccc(C(=O)OC(C)OC(=O)OC3CCCCC3)c2n1Cc1ccc(-c2ccccc2-c2nn[nH]n2)cc1 (centres undefined) [Candesartan Cilexetil] | 1.1 | 0.605 | 1.35 | 0.788 | 1.82 | 1.29
39 | COc1cc2nc(N3CCN(C(=O)C4COc5ccccc5O4)CC3)nc(N)c2cc1OC (centres undefined) [Doxazosin] | 1.52 | 1.28 | 1.55 | 0.683 | 0.609 | 1.18
40 | CCn1cc(C(=O)O)c(=O)c2cc(F)c(N3CCNCC3)cc21 [Norfloxacin] | 1.28 | 0.791 | 0.924 | 1.26 | 0.65 | 1.01
41 | CCCCCCCCCC(=O)OC1(c2ccc(Cl)cc2)CCN(CCCC(=O)c2ccc(F)cc2)CC1 [Haloperidol Decanoate] | 0.828 | 1.13 | 1.01 | 0.816 | 0.961 | 1.26
42 | NC(=O)c1ccc(N(C(N)=O)c2c(F)cccc2F)nc1-c1ccc(F)cc1F | 1.24 | 1.16 | 1.41 | 1.37 | 0.723 | 1.18
43 | C=CC1=C(C(=O)O)N2C(=O)[C@@H](NC(=O)/C(=N\O)c3csc(N)n3)[C@H]2SC1 [Cefdinir] | 0.892 | 0.765 | 2.48 | 1.4 | 1.17 | 0.686
44 | CO[C@H]1/C=C/O[C@@]2(C)Oc3c(C)c(O)c4c(O)c(c(/C=N/N5CCN(C)CC5)c(O)c4c3C2=O)NC(=O)/C(C)=C\C=C\[C@H](C)[C@H](O)[C@@H](C)[C@@H](O)[C@@H](C)[C@H](OC(C)=O)[C@@H]1C [Rifampin] | 1.56 | 0.64 | 1.44 | 1.36 | 2.28 | 1.14
45 | CN1CC(=O)N2[C@H](c3ccc4c(c3)OCO4)c3[nH]c4ccccc4c3C[C@@H]2C1=O [Tadalafil] | 1.16 | 0.906 | 0.404 | 0.948 | 0.78 | 1.22
46 | N[C@@H](CCC(=O)N[C@@H](CS)C(=O)NCC(=O)O)C(=O)O [Glutathione] | 1.52 | 1.12 | 1.48 | 1.03 | 0.978 | 1.55
47 | CC1=C(/C=C/C(C)=C/C=C/C(C)=C/C(=O)Nc2ccc(O)cc2)C(C)(C)CCC1 [Fenretinide] | 2.9 | 2.87 | 1.92 | 2.58 | 1.91 | 2.4
48 | Cc1nc(C)c(C)nc1C [Ligustrazine hydrochloride] | 0.557 | 0.605 | 0.684 | 0.693 | 0.523 | 0.693
49 | O=C1C(=O)N(Cc2ccc(Cl)c(Cl)c2)c2ccccc21 [Apoptosis Activator 2] | 1.05 | 1.36 | 1.29 | 1.07 | 0.54 | 1.11
